Laboratory results reported in PubChem BioAssay (NCATS).
Inconclusive results are not listed. Unmarked numbers belong to inactive results. Calls of active or inactive are those of the source. Calls follow the shape of the dose curve; as a rule, active = well fitted curve in the direction sought with a large enough effect; inconclusive = small, poorly fitted or top-dose-only effect, or another doubt; inactive = no such curve, though single readings can be large; an effect the other way counts as inactive or inconclusive.

assay: qHTS of pediatric cancer cell lines to identify multiple opportunities for drug repurposing: Confirmatory screen for NB1643 cells (AID 1347109); settings: NB1643 neuroblastoma cell viability; series mostly up to 45.9 µM; activity change, negative = cytotoxic: at the top concentration; also: nearly all actives have a fitted effect of over 45% in size;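 as to activity change, negative = cytotoxic: plate controls were DMSO for no effect and bortezomib for full effect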
Outline: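 Cells (500-1,000/well) rested 5 h, then received compounds for 48 h; metabolically active cells were measured by CellTiter-Glo luminescence. Final concentrations spanned up to 46 µM (MIPE, 11-point) or 0.59 nM-46 µM (NPC, 8-point) in primary screens, 11-point in follow-ups.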
Potency is read from the fitted curve at half-maximal effect.

Compound | Potency | activity change, negative = cytotoxic [%]
Cc1cnc(Nc2ccc(CN3CCOCC3)cc2)nc1Nc1cccc(S(=O)(=O)NC(C)(C)C)c1 | 5850 nM (active) | –
COC(=O)[C@@H]1[C@H]2C[C@@H]3c4[nH]c5ccccc5c4CCN3C[C@@H]2CC[C@@H]1O | – | 2.96
CC(C)C[C@H](NC(=O)[C@@H](NC(=O)c1cccc(-c2ccccc2)n1)[C@@H](C)O)B(O)O | 82.7 nM (active) | –
CCS(=O)(=O)Nc1ccc2[nH]c(O)c(C(=Nc3ccc(CN4CCCCC4)cc3)c3ccccc3)c2c1 | 65.7 nM (active) | –

assay: qHTS of pediatric cancer cell lines to identify multiple opportunities for drug repurposing: Confirmatory screen for A673 cells (AID 1347110); settings: A673 Ewing sarcoma cell viability; series mostly up to 45.9 µM; activity change, negative = cytotoxicity: at the top concentration;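 also: cells exposed to compound for 48 h before the viability read; nearly all actives have a fitted effect of over 65% in size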;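 as to activity change, negative = cytotoxicity: plate controls were DMSO neutral control for no effect and bortezomib positive control for full effect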
Outline: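 qHTS titration format: primary MIPE 0.78 nM-46 µM (11 pts), NPC 0.59 nM-46 µM; confirmation 11 pts. 48 h, CTG luminescence.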

Compound | Potency | activity change, negative = cytotoxicity [%]
C[C@H]1[C@@H](OC(=O)CCC(=O)O)O[C@@H]2O[C@@]3(C)CC[C@@H]4[C@H](C)CC[C@@H]1[C@@]24OO3 | 2330 nM (active) | –
Cc1cnc(Nc2ccc(CN3CCOCC3)cc2)nc1Nc1cccc(S(=O)(=O)NC(C)(C)C)c1 | 13100 nM (active) | –
COC(=O)[C@@H]1[C@H]2C[C@@H]3c4[nH]c5ccccc5c4CCN3C[C@@H]2CC[C@@H]1O | – | 9.82
CC(C)C[C@H](NC(=O)[C@@H](NC(=O)c1cccc(-c2ccccc2)n1)[C@@H](C)O)B(O)O | 73.7 nM (active) | –
CCS(=O)(=O)Nc1ccc2[nH]c(O)c(C(=Nc3ccc(CN4CCCCC4)cc3)c3ccccc3)c2c1 | 928 nM (active) | –
CC(C(C)N1CC(=O)NC(=O)C1)N1CC(=O)NC(=O)C1 (stereo not drawn) | – | -12
O=S(=O)(O)CCSSCCS(=O)(=O)O | – | 10.4
Nc1ncn([C@@H]2O[C@H](CO)[C@@H](O)[C@@H]2O)c(=O)n1 | 5850 nM (active) | –
CC(=O)O[C@@]12CO[C@H]1C[C@H](O)[C@@]1(C)C(=O)[C@H](O)C3=C(C)[C@@H](OC(=O)C(O)[C@@H](NC(=O)OC(C)(C)C)c4ccccc4)C[C@@](O)([C@@H](OC(=O)c4ccccc4)[C@@H]21)C3(C)C (stereo partly drawn) | 5.2 nM (active) | –
